Source: the OligoGym collection

Biological target: CHRM2
Experiment: pooled miR-30 sensor sort-seq; sequence = guide strand
Conditions: shRNA
Further: reference of the scale not given here.

Sequence | sensor-assay potency score (higher = more potent)
TTAAAGGTCTTCTTGAAGGTGG | 0.265
TTAATGAGCACCATGACATTGT | -0.0449
TATTAGAGGCAACAGCACTGAC | -0.688
TTTAATGGAAACCATGACTAGG | -0.722
ATAAGGACTTGTAAGAGCCAGG | -0.765
TATAAGGACTTGTAAGAGCCAG | -0.37
TTAGAGTTCTCATCTTTGGAAT | -1.06
TTCATAACTGAGGCATTGCTGA | -0.852
TAAAAAGTAATTGTTGACGGTC | 0.0384

Biological target: CHRNA1
Experiment: as above
Conditions: shRNA

Sequence | sensor-assay potency score (higher = more potent)
TATAACAGCAATGACAATGCAA | 0.464
TTCTTAGTAGGTACAAAACTGA | -0.855
TTGATGGCCACGACAGAGCCGT | -0.893
TAGCAAAGTCACCATCTGCATT | -1.03
TAGCTTTGCCACCAGACGGGTC | -1.08
TTTGTCTTGCTTTTCTCTGGAT | -0.428
TACTGCAGGAGCACTTTGGTGA | 0.163
ATTTACTTCATCCACATTGATG | -1.52
TAACACGTTTGATAAGTGCGAG | -0.52
TAAGCAAAGAATACACTTCATT | -1.02
TAGGTCACGGAGTGCTTCCAGC | -1.17
TTAGAACATCAGCAACTCCCTA | -0.4
TTGCAACGTACTTCCACTCTGC | 0.505
ATTGATGAGCTGTATCAGCTGC | 0.306
TAAGTATGGAATATAACACGTT | -0.0814
TACTGCTTCCTCTCTCTCCAAA | -0.987
TAGACAAATCTTCCTCTCCTGC | -0.927
TTGTCTTGCTTTTCTCTGGATG | -0.807
TTGACAATAGCAAAGTCACCAT | -0.507
TAGCTTTTAAAGATGGCTGGAG | -0.126
TTCATCCACATTGATGAGCTGT | -0.162
TTTTTTAGTGATTAGTTTCATT | -0.783
TAGAACATCAGCAACTCCCTAG | 0.223
TACTTCATCCACATTGATGAGC | -0.906

Biological target: CHRNE
Experiment: as above
Conditions: shRNA

Sequence | sensor-assay potency score (higher = more potent)
TTGATGGTCTTGCCGTCGTTGT | -1.26
TTGTTTTCCAGCACAATCTCTG | -0.404
TAGTGGTGAGAGTCTCCTCTTT | -0.541
TCTTGTTGATGGTCTTGCCGTC | 0.0404
TTCACGGCATCCACACAGCAGC | -0.899
TTTTCCAGCACAATCTCTGGCA | -0.449
